The panel holds about 83,000 compounds, 20% with a hit somewhere; the sample as a whole holds those more often.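 96-well plates, one dose, 48 hours. Percent growth reported; active if below 10.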 A number with no mark means an inactive call. The source made the active and inactive calls.
How the values were obtained:
Test in all cases: NCI-60 one-dose screen, 48 h (100 = growth as untreated, 0 = no growth, -100 = all killed)
Conditions in all cases: 10 µM unless noted
[1] = test system: NCI-H23 lung
[2] = test system: NCI-H226 lung
[3] = test system: NCI-H322M lung
[4] = test system: HOP-62 NSCLC
[5] = test system: NCI-H460 lung
[6] = test system: HOP-92 NSCLC
[7] = test system: NCI-H522 lung
[8] = test system: A549/ATCC NSCLC
[9] = test system: 786-0 renal
[10] = test system: COLO 205 colon
[11] = test system: DU-145 prostate
[12] = test system: K-562 leukemia
[13] = test system: MALME-3M melanoma
[14] = test system: MDA-MB-231 breast
[15] = test system: RXF 393 renal
[16] = test system: SF-268 CNS
[17] = test system: SF-295 CNS
[18] = test system: SF-539 CNS
[19] = test system: UACC-257 melanoma
[20] = test system: M14 melanoma

SMILES | growth [1] | growth [2] | growth [3] | growth [4] | growth [5] | growth [6] | growth [7] | growth [8] | growth [9] | growth [10] | growth [11] | growth [12] | growth [13] | growth [14] | growth [15] | growth [16] | growth [17] | growth [18] | growth [19] | growth [20]
COc1ccc(N=Nc2c(N)nn3c(-c4ccc(F)cc4)ccnc23)cc1 | 43.7% | 87.8% | 84.3% | 34.6% | 64.7% | 100% | 86.5% | 43% | 92.3% | 94.4% | 79.9% | 71.9% | 40.4% | 77.2% | 106% | 83.5% | 87.7% | 67.5% | 81.8% | 51.3%
COc1cccc(NC(=O)c2ccc(NC(=O)CCl)s2)c1 | 11.9% | 61.5% | 101% | 64.2% | 12.1% | 85.9% | -79.7% (active) | 39.7% | -86.8% (active) | 40.2% | 88.1% | 4.03% (active) | 45.5% | -26.5% (active) | 56.9% | 45.7% | 65.4% | 38.4% | 27.7% | 14.2%
Fc1ccc(F)c(CNc2nc(SCCN3CCOCC3)nc3c2cnn3CC(Cl)c2ccc(Br)cc2)c1 (stereo not given) | 40.3% | 16.2% | 75.2% | 47.8% | 6.7% (active) | 20.1% | 37.6% | 20.9% | 17.7% | -57% (active) | 43.3% | 10.6% | -30% (active) | 6.86% (active) | -4.06% (active) | 30.1% | 5.06% (active) | 17.9% | 6.07% (active) | 18.1%
O=C(N/N=C/c1ccc(-c2cccc([N+](=O)[O-])c2)s1)c1[nH]c2ccc(Br)cc2c1-c1ccccc1 | 81.3% | 94.8% | 99.2% | 64.4% | 84.6% | 94.4% | 66.5% | 91.4% | 92.6% | 97.7% | 106% | 92.7% | 86.1% | 74.6% | 90.8% | 92.7% | 103% | 96.6% | 85.6% | 75.2%
CCC1(OC(=O)c2ccccc2SSCCOC(=O)CCCCC2SCC3NC(=O)NC32)C(=O)OCc2c1cc1n(c2=O)Cc2cc3ccccc3nc2-1 (stereo not given) | 15.4% | 41.6% | 83.6% | 39.4% | 13.3% | 32.7% | 42.3% | 47% | 50.9% | 79.3% | 35.3% | 52.8% | 55.8% | 82.5% | 82% | 38.5% | 5.6% (active) | 29.4% | 12.8% | 40.1%
Cc1ccc(C(C(=O)NC2CCCCC2)N(Cc2ccccc2Cl)C(=O)c2ccc(CN3CCOCC3)o2)o1 (stereo not given) | 93.8% | 101% | 105% | 107% | 99.9% | 91.3% | 78.7% | 98.5% | 82.8% | 121% | 101% | 81.6% | 109% | 85.5% | 93.4% | 83.5% | 91.8% | 99.4% | 103% | 98.6%
Cc1ccc(C(C)C)cc1Oc1cccc(-c2c(-c3ccc(C(F)(F)F)cc3)ncn2C2CCNCC2)n1 | -89% (active) | -78.4% (active) | -98.4% (active) | -82.7% (active) | -84.3% (active) | -85.8% (active) | -91.2% (active) | -86.8% (active) | -90.8% (active) | -87.5% (active) | -83.5% (active) | -60.7% (active) | -86.6% (active) | -95.7% (active) | -90.3% (active) | -56.6% (active) | -94.2% (active) | -98.2% (active) | -88.4% (active) | -97.2% (active)
CCCN(CCC)S(=O)(=O)c1ccc(C(=O)O)cc1.CCCN(CCC)S(=O)(=O)c1ccc(C(=O)O)cc1.[Cl][Pt+2][Cl].[NH2-].[NH2-] | -44.1% (active) | 23.2% | 42.6% | 30.4% | 0.596% (active) | 5.16% (active) | -54.9% (active) | 33% | 14% | -57.7% (active) | 13.2% | 9.96% (active) | -98.1% (active) | -22.8% (active) | -59.6% (active) | 17.5% | 32.9% | 15.6% | -0.891% (active) | 33%
COc1cc2cc(C(=O)N3C[C@@H](CCl)c4c3cc(OC(=O)N(C)CCSSCCN3CCOCC3)c3ccccc43)[nH]c2c(OC)c1OC | -66.9% (active) | -17.2% (active) | 1.49% (active) | -49.4% (active) | 0.904% (active) | -16.1% (active) | -42.8% (active) | -9.46% (active) | -65% (active) | -80.4% (active) | -10.3% (active) | 2.13% (active) | -83.7% (active) | -20.2% (active) | -86.6% (active) | 0.895% (active) | -11.3% (active) | -72% (active) | -8.65% (active) | -81.4% (active)
COc1ccc(C(=O)c2cc(C(C)=O)c3c(C)cc(C)cn23)cc1 | 47.7% | 44.4% | 76.8% | 34.5% | 45.4% | 46.8% | 2.3% (active) | 45.3% | 45.4% | 92.7% | 66.9% | 86.4% | 72.1% | 75.3% | 8.06% (active) | 23.5% | 31% | 23.8% | 79.2% | 84.9%
COc1ccc(-c2cc(C(=O)OCc3ccc(Br)cc3)nn2-c2ccc(S(C)(=O)=O)cc2)cc1OC | 93.6% | 82% | 90.9% | 75.9% | 91.1% | 69.5% | 52.8% | 78.6% | 75% | 110% | 86.4% | 79.9% | 106% | 70.5% | 62% | 66.5% | 81.4% | 72.4% | 106% | 114%
COc1cc(/C=C/C(=O)c2cnn(-c3cc(=O)[nH]c4ccc(C)cc34)c2C)cc(OC)c1OC | -45% (active) | -17.8% (active) | 9.59% (active) | 2.27% (active) | 8.08% (active) | 50.6% | -87.1% (active) | 6.23% (active) | -27% (active) | -91.6% (active) | -54.6% (active) | 0.896% (active) | -19.5% (active) | -2.3% (active) | -76.9% (active) | 6.69% (active) | 12.7% | -29% (active) | 5.74% (active) | -51.2% (active)
C=CCSc1nnc(-c2c(C)nc3sccn23)o1 | 88.7% | 76.1% | 84.9% | 106% | 95.8% | 72.4% | 89% | 92.7% | 89.8% | 107% | 110% | 98.3% | 109% | 92.6% | 99.9% | 110% | 89.2% | 90.4% | 86.9% | 92.5%
CS(=O)(=O)c1ccc(-n2nc(C(=O)NCc3ccccc3)cc2-c2ccc(Cl)cc2)cc1 | 89.9% | 85% | 88.1% | 106% | 71.2% | 88.1% | 58.7% | 70% | 71% | 107% | 91.4% | 49.4% | 112% | 96.3% | 94.9% | 82.2% | 73.6% | 99.4% | 98.9% | 93.9%
CC1=C(C(=O)OCc2ccccc2)C(c2ccc(N(C)C)cc2)n2c(nc3ccccc32)N1 (stereo not given) | 90.8% | 70.1% | 101% | 83.6% | 99.8% | 73.5% | 8.11% (active) | 94.9% | 90.6% | 110% | 99.6% | 58% | 75.9% | 91.6% | 74.6% | 81.7% | 57.3% | 86.4% | 85.7% | 80.4%
Oc1cncc(-c2ccc3ncnc(N4CCc5cc(F)c(Cl)cc54)c3c2)c1 | 47.8% | 42.2% | 54.4% | 49.5% | 39.2% | 40.9% | 68.4% | 40.4% | 35.4% | 77% | 49% | 65% | 70.8% | 46.5% | 46.4% | 45.1% | 57.6% | 56% | 90.9% | 78%

— PubChem BioAssay (NCI)
